Hit rate of the full screen: of about 300,000 compounds, about 37,000 (12%) were called active. No stated cut-off is given here; in the data, active means max response mostly above about 13% (no sharp cut-off); inactive means mostly below about 14%. Shown is part of a subset that was picked to be rich in actives.
assay: Cycloheximide Counterscreen for Small Molecule Inhibitors of Shiga Toxin; conditions: cell reporter, cycloheximide protein synthesis inhibition counterscreen; hits give high values; further: read at 38.3 µM for the half of the compounds with a filed dose; 0% is about no effect

Row | SMILES | max response
1 | CC1(C)Cc2ccccc2/C(=C/C(=O)c2ccccc2)N1 | 4.21% (inactive)
2 | NC(=O)COc1ccc2c3c(c(=O)oc2c1)CCCCC3 | 12.8% (active)
3 | O=C(CN1CCN(c2ccccn2)CC1)NCc1cccs1 | -3.83% (inactive)
4 | COc1ccc([N+](=O)[O-])cc1N(CC(=O)Nc1ccccc1C(=O)N1CCOCC1)S(C)(=O)=O | -2.31% (inactive)
5 | CCc1nn(CCCN2CCN(c3cccc(Cl)c3)CC2)c(=O)n1CCOc1ccccc1 | -3.76% (inactive) [middle of 4 runs]
6 | CC1(c2cccc([N+](=O)[O-])c2)CC(C)(C)N(C(=O)c2ccccc2)c2ccccc21 (stereo unspecified) | 4.81% (inactive)
7 | CCOc1ccc(C2C3=C(CCCC3=O)N(CC(=O)O)C3=C2C(=O)CCC3)cc1 | -3.14% (inactive)
8 | COc1ccccc1C(=O)N(C1=NC(C)CS1)c1ccc(Cl)cc1 (stereo unspecified) | -1.66% (inactive)
9 | COc1cc(OC)c(-n2cc(-c3ccc(Cl)cc3)[nH]c2=O)cc1Cl | 0.883% (inactive)
10 | CCN(CC)C(=O)CC1(c2ccccc2OC)CCOC(C(C)C)C1 (stereo unspecified) | -2.61% (inactive)
11 | CC(C)(C)c1ccc(/C=C/C(=O)NCCCn2ccnc2)cc1 | -3.02% (inactive)
12 | CCOCCn1c(-c2ccccc2)nc2ccccc21 | -1.28% (inactive)
13 | COc1cc(/C=C2\C(=N)N3N=C(CC(=O)N4CCOCC4)SC3=NC2=O)cc(OC)c1OC | -8.71% (inactive)
14 | CC1(C)CC(CCC(=O)Nc2ccccc2Cl)C(=O)O1 (stereo unspecified) | 5.32% (inactive)
15 | O=C(c1ccc2c(c1)OCO2)N1CCNc2ccccc2C1 | 3.63% (inactive)
16 | O=C(/C=C\c1cn(-c2ccccc2)nc1-c1cccs1)N1CCOCC1 | 17.5% (active)
17 | Cc1ccc(C(=O)Oc2ccc(C(=S)N3CCOCC3)cc2)cc1 | -3.19% (inactive)
18 | COc1ccc(C)cc1NC(=O)CNCc1cccs1 | 8.07% (inactive)
19 | Cc1cn(C2C=CC(CO)O2)c(=O)[nH]c1=O (stereo unspecified) | -1.84% (inactive)
20 | CCC(=O)NC(Nc1nc2ccc(C)cc2s1)(C(=O)OC)C(F)(F)F (stereo unspecified) | 1.01% (inactive)
21 | O=S(=O)(NCC1CN(S(=O)(=O)c2ccc3c(c2)OCCO3)C1)c1c(F)cccc1F | -7.82% (inactive)
22 | Cc1ccc(N2C(=O)CN=C2Nc2nc(C)cc(C)n2)cc1 | -2.81% (inactive)
23 | O=C(Cc1ccc(Cl)cc1)NCc1nc(-c2ccccc2)no1 | 16.7% (inactive)
24 | CC(=O)c1ccc(S(=O)(=O)NCc2nnnn2-c2ccccc2)cc1 | -4.62% (inactive)
25 | Fc1ccc2nc(Nc3nc4c(s3)CCCC4)sc2c1 | 40.4% (active)
26 | Cc1ccsc1/C=N/Nc1ccc(Cl)nn1 | 14% (active)

Row | SMILES | max response
27 | O=C(Nc1ccc(CSc2ccccc2)cc1)c1ccc(CN2CCOCC2)cc1 | -1.82% (inactive)
28 | Oc1ccccc1C=NC1CCCCC1N=Cc1ccccc1O (stereo unspecified) | 6.63% (inactive)
29 | CC(C)[C@H](NC(=O)OCc1ccccc1)C(=O)OCc1ccccc1 | -4.84% (inactive)
30 | Cc1cccc(-n2cnc(C(=O)Nc3cccnc3)c2)n1 | 25.5% (active)
31 | COCCNC(=O)CN(Cc1ccco1)C(=O)CCC(=O)Nc1nccs1 | -7.71% (inactive)
32 | CC(C)(C)NC(=O)COc1ccc(CNc2ccc3[nH]c(=O)[nH]c3c2)cc1 | -1.49% (inactive)
33 | Cn1cc([N+](=O)[O-])c(C(=O)Nc2cnn(Cc3ccc(F)cc3)c2)n1 | 9.36% (inactive)
34 | COc1cc(/C=N/n2c(C)n[nH]c2=S)ccc1OCc1ccccc1 | 25.8% (active)
35 | CCOC(=O)c1cnc(SCC(=O)Nc2cccc(OC)c2)nc1N | -6% (inactive)
36 | COc1ccc(-c2[nH]ncc2CN(C)Cc2c(C)n[nH]c2C)c(OC)c1 | -6.81% (inactive)
37 | O=C(c1ccc(Cl)c(S(=O)(=O)N2CCCCC2)c1)N1CCCCCC1 | -2.78% (inactive)
38 | C=CCSc1nnc(N2C(=O)C(O)=C(C(=O)c3ccco3)C2c2ccc(F)cc2)s1 (stereo unspecified) | 1.8% (inactive)
39 | COc1ccc(OCCCC(=O)NCCc2ccccc2)cc1 | -2.28% (inactive)
40 | O=C1CCC([N+](=O)[O-])C(c2ccccc2Br)N1 (stereo unspecified) | -3.57% (inactive)
41 | COc1cccc(OCC(=O)Nc2ccccc2C(N)=O)c1 | 34.1% (active)
42 | O=C(COc1cc2oc(=O)c3c(c2cc1Cl)CCC3)NCCCN1CCOCC1 | 6.01% (inactive)
43 | O=C(COc1ccc(Cl)cc1)NC(=S)Nc1ccccc1N1CCOCC1 | 1.2% (inactive)
44 | Cc1c(C)c2c(OCC(=O)NCCCO)cc3c(c2oc1=O)CCC(C)(C)O3 | 0.89% (inactive)
45 | Cc1ccccc1-n1nc(C)c2cc(C(=O)NC3CC3)sc21 | 13.7% (inactive)
46 | O=C(Nc1nnc(C2COc3ccccc3O2)o1)c1ccc(F)cc1 (stereo unspecified) | 1.61% (inactive)
47 | COc1ccc(N=Nc2ccc(O)c(P(=O)(c3ccccc3)c3ccccc3)c2)cc1 | -8.38% (inactive)
48 | Cc1nn(C)c(C)c1CN(C(=O)CCc1nnc(Cc2c[nH]c3ccccc23)o1)C(C)C | -2.58% (inactive)
49 | CCC(=O)N(CCc1ccccc1)Cc1cc2cc(C)ccc2[nH]c1=O | -3.02% (inactive)
50 | c1ccc(-c2cc(-c3ccccc3)[nH]n2)cc1 | 36.7% (active)
51 | O=C(CSc1nnc2n1CCCN2)c1ccccc1 | 38.3% (active)
